Experimental findings from PubChem BioAssay (Tox21) are described below.

“And” between values parts separate entries of the source, which are not always exact repeats. Identical values can stand only once. Results filed as inconclusive are left out. Where a structure was tested more than once in an assay, its records may differ in their call. The source made the active and inactive calls. Unless noted, the call rests on the fitted dose curve.

Experiment [1] in a line: Nuclear factor erythroid 2-related factor 2/antioxidant responsive element (Nrf2/ARE) small molecule agonists: qHTS cell viability counter screen in human keratinocytes (AID 1919968; active means well fitted curve in the direction sought with a large enough effect in the repeat runs; an effect the other way counts as inactive or inconclusive; further: nearly all actives have a fitted effect of over 55% in size). The gist of the method:
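Cytotoxicity was multiplexed with the Nrf2/ARE luciferase assay in the same wells. Stably transfected HaCaT keratinocytes were treated with test compounds for 23 h at 37 C. Cell viability was then measured by CellTiter-Fluor fluorescence.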

Experiment [2] is described as follows: Nuclear factor erythroid 2-related factor 2/antioxidant responsive element (Nrf2/ARE) small molecule agonists: luciferase reporter gene qHTS assay in human keratinocytes (AID 1919969). Further: nearly all actives have a fitted effect of over 35% in size. Further: potency means the concentration at half of the fitted maximal effect.
Experiment [3] deals with Gonadotropin-releasing hormone receptor (Homo sapiens) (UniProt P30968). Briefly: Human gonadotropin-releasing hormone receptor (GnRHR) small molecule agonists, calcium flux assay in GnRHR-HEK293 cells (AID 1920063). Further: nearly all actives have a fitted effect of over 35% in size. The gist of the method: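 Agonist activity was measured as intracellular calcium flux in HEK293 cells engineered to stably express human GnRHR. After dye loading for 1 hour at 37 C, compounds in DMSO were added and fluorescence was followed for 3 minutes.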
Sequence of Gonadotropin-releasing hormone receptor (Homo sapiens) (P30968 whole entry, looked up): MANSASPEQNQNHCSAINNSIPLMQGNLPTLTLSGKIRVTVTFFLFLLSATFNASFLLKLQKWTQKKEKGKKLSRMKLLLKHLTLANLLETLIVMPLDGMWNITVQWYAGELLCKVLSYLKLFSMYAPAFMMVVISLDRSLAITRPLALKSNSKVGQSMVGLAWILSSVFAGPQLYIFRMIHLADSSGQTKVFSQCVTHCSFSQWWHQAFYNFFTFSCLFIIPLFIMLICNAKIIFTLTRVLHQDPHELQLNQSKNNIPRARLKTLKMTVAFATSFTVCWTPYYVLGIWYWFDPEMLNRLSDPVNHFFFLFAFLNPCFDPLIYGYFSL

The target in experiment [4] is KiSS-1 receptor (Homo sapiens) (UniProt Q969F8). Description: Human kisspeptin (KISS1R) small molecule agonists, calcium flux assay in KISS1R-HEK293 cells (AID 1920064; active means well fitted curve in the direction sought with a large enough effect in the repeat runs; an effect the other way counts as inactive or inconclusive). The method in brief:
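Agonist activity is monitored as intracellular calcium rise in engineered HEK293 cells carrying human KISS1R. Cells are dye-loaded for 1 h at 37 C before compound addition, and fluorescence is recorded for 3 min.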

Experiment [5] is described as follows: G protein-coupled receptor (GPCR) small molecule agonists, calcium flux assay: HEK293 wild type cell line counter screen (AID 1920065). The gist of the method: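 Seed cells, incubate 18 h (37 C, 5% CO2); add calcium dye, 1 h at 37 C; pin-transfer compounds, ATP control or DMSO; read fluorescence 480/540 nm each second for 3 min.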
Experiment [6] can be described thus: p53 small molecule agonists, cell-based qHTS assay with human liver microsomes: qHTS cell viability counter screen (AID 1963579). Further: nearly all actives have a fitted effect of over 45% in size. The method in brief: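 In this multiplexed counter screen, the reporter plates were subsequently treated with CellTiter-Glo so that cell viability, reflected by luminescence, could be recorded for p53RE-bla cells dosed 16 h with compounds under microsomal activation (HLM and NADPH).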

A short description of experiment [7]: p53 small molecule agonists, cell-based qHTS assay with rat liver microsomes: qHTS cell viability counter screen (AID 1963580). Further: nearly all actives have a fitted effect of over 45% in size. The method in brief:
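Luminescent ATP readout (CellTiter-Glo, 30 min at room temperature) reports viability of p53RE-bla HCT-116 cells after 16 h at 37 C with test compounds under metabolic activation by rat liver microsomes and NADPH at 0.5 mg/mL final each.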

Experiment [8] in a line: p53 small molecule agonists, cell-based qHTS assay: qHTS cell viability counter screen (AID 1963581). Further: nearly all actives have a fitted effect of over 45% in size. The gist of the method:
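Viability was counter-screened in parallel with the p53 agonist reporter by measuring intracellular ATP luminescence in the same HCT-116 p53RE-bla wells after 16 h compound treatment at 37 C.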

The target in experiment [9] is 5-hydroxytryptamine receptor 2A (Homo sapiens) (UniProt P28223). Briefly: 5-hydroxytryptamine receptor 2A (HTR2A) small molecule antagonists, cell-based qHTS assay (AID 1963586). Further: nearly all actives have a fitted effect of over 45% in size. The gist of the method:
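CHO cells stably expressing human HTR2A were plated for 18 h at 37 C, then loaded with calcium dye for 1 h. Compounds were preincubated 5 min at room temperature before DOI (4 nM solution) was added. Kinetic fluorescence was read for 3 min.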

For experiment [10] the target is unchanged. Description: 5-hydroxytryptamine receptor 2A (HTR2A) small molecule agonists, cell-based qHTS assay (AID 1963587). Further: nearly all actives have a fitted effect of over 30% in size. The method in brief: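 HTR2A-CHO cells, plated 18 h at 37 C/5% CO2, dye-loaded 1 h at 37 C; compounds in DMSO added by pin tool (agonist mode). Intracellular calcium flux read as kinetic fluorescence on FDSS over 2 min at 1 s intervals.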

Experiment [11] concerns the target Muscarinic acetylcholine receptor M1 (Homo sapiens) (UniProt P11229). Briefly: Cholinergic receptor muscarinic 1 (CHRM1) small molecule antagonists, cell-based qHTS assay (AID 1963588). Further: nearly all actives have a fitted effect of over 40% in size. The method in brief:
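Compounds were tested at 15 concentrations in three independent runs. Dye-loaded CHRM1-CHO cells were exposed 5 min at room temperature before stimulation by acetylcholine added at 50nM. Intracellular calcium was read kinetically on FDSS for 3 min.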

Experiment [12] shares this target. Description: Cholinergic receptor muscarinic 1 (CHRM1) small molecule agonists, cell-based qHTS assay (AID 1963589). Further: nearly all actives have a fitted effect of over 35% in size. Further: potency means the concentration at half of the fitted maximal effect. The method in brief: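 Cells were plated and incubated 18 h at 37 C/5% CO2, loaded with calcium dye for 1 h at 37 C, then treated with compounds in DMSO. Fluorescence was recorded kinetically at 1 sec intervals.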
Experiment [13] in a line: cAMP Responsive Elements (CRE) small molecule agonists, cell-based qHTS assay (AID 1963590). The method in brief:
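Cells carrying a CRE-driven beta-lactamase reporter (HEK 293T) are seeded, incubated overnight (18 h), and treated with test compounds for 3 h at 37 C; reporter activity is then detected with a FRET substrate after 2 h at room temperature.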

Experiment [14] in a line: cAMP Responsive Elements (CRE) small molecule antagonists, cell-based qHTS assay (AID 1963591; active means well fitted inhibition curve with a large enough effect in the signal ratio in the repeat runs, not every such curve was filed as active; the % refers to the signal ratio). The gist of the method:
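Cells (CRE-bla HEK 293T, DMEM with 10% dialyzed FBS and 25 mM HEPES) are seeded and incubated 18 h. Compounds are added with NKH477 agonist at 0.25 uM final for 3 h, then FRET substrate for 2 h.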

Experiment [15] addresses Beta-2 adrenergic receptor (Homo sapiens) (UniProt P07550). Description: Adrenergic beta2 receptor (ADRB2) small molecule antagonists, cell-based qHTS assay (AID 1963592). Further: series mostly up to about 92 µM; nearly all actives have a fitted effect of over 50% in size. The gist of the method: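 Assay format: CHO-ADRB2 cells, 18-20hr seeding at 37C/5% CO2, then compound plus 1nM isoproterenol agonist mix for 0.5hr RT. Homogeneous time-resolved fluorescence cAMP detection after 1hr, expressed as 665/615 nm ratio.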

The target is the same in experiment [16]. Briefly: Adrenergic beta2 receptor (ADRB2) small molecule agonists, cell-based qHTS assay (AID 1963593).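 Further: CHO cells stably overexpressing human ADRB2.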 The method in brief: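 CHO cells stably over-expressing ADRB2 were plated overnight at 37C, then dosed with compounds plus a stimulation mix containing 100uM IBMX and 25uM Ro-20-1724 for 0.5hr at room temperature. cAMP was measured by HTRF competition, 1hr.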

Experiment [17] deals with D(2) dopamine receptor (Homo sapiens) (UniProt P14416). Description: Dopamine D2 receptor (DRD2) small molecule agonists, cell-based qHTS assay (AID 1963594). Further: nearly all actives have a fitted effect of over 35% in size. The method in brief: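 HEK293 cells stably expressing DRD2 were cultured 24 h at 37 C, then given Ro20-1724 (0.1 mM final) and compounds for 10 min at room temperature. NKH477 (200nM) was then added for 30 min. cAMP was read by HTRF.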
Sequence of D(2) dopamine receptor (Homo sapiens) (P14416 whole entry, looked up): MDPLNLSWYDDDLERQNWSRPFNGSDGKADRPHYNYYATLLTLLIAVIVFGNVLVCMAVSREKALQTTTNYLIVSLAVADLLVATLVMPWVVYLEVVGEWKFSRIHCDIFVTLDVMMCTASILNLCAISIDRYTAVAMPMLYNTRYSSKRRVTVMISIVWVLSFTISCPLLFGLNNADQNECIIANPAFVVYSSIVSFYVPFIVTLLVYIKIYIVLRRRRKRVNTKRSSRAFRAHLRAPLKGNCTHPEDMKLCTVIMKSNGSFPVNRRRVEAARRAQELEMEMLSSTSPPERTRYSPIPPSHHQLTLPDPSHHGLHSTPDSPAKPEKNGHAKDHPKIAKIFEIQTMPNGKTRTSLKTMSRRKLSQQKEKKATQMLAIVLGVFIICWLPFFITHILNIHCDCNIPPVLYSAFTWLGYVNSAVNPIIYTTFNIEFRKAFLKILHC

The target is the same in experiment [18]. Description: Dopamine D2 receptor (DRD2) small molecule antagonists, cell-based qHTS assay (AID 1963595; active means well fitted inhibition curve with a large enough effect in the signal ratio in the repeat runs, with a control signal flat; the % refers to the signal ratio). The method in brief:
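Stable D2 receptor HEK293 line, 24 h after seeding. Compound preincubated 10 min, then quinpirole (12 nM) with forskolin analogue NKH477 (200 nM), 30 min, room temperature. Detection by time-resolved FRET of cAMP.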

Experiment [19] is described as follows: p53 small molecule agonists, cell-based qHTS assay (AID 1963582; active means well fitted activation curve with a large enough effect in the signal ratio in the repeat runs, not every such curve was filed as active; the % refers to the signal ratio). The method in brief:
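Cells carrying a p53-responsive bla reporter are treated with test compounds for 16 h at 37 C; beta-lactamase activity is then detected with LiveBLAzer B/G FRET substrate after 2 h at room temperature.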

Sequence of Muscarinic acetylcholine receptor M1 (Homo sapiens) (P11229 whole entry, looked up): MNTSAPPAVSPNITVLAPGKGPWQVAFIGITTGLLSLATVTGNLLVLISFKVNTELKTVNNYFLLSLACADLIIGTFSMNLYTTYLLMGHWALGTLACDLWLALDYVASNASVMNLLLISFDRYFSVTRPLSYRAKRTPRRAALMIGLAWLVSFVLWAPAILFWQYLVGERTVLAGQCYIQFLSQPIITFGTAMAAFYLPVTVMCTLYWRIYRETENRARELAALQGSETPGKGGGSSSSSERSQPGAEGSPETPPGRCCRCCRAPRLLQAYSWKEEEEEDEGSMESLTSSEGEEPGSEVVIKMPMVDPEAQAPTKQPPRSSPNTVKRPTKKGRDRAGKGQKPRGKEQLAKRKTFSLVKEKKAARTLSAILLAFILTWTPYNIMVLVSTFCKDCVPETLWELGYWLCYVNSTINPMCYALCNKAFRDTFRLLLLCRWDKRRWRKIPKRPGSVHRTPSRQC
Sequence of 5-hydroxytryptamine receptor 2A (Homo sapiens) (P28223 whole entry, looked up): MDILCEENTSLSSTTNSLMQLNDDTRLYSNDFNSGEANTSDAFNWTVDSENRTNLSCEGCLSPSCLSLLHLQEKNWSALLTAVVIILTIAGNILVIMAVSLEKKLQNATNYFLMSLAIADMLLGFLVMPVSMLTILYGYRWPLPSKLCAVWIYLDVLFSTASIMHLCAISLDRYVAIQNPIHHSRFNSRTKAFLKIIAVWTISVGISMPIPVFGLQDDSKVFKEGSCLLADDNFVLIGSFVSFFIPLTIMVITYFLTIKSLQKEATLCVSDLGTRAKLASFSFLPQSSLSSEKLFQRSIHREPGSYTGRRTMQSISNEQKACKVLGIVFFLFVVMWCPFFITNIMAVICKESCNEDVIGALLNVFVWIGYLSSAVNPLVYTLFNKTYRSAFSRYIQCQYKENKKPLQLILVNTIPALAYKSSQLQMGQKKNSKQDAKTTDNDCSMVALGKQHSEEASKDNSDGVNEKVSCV
Sequence of KiSS-1 receptor (Homo sapiens) (Q969F8 whole entry, looked up): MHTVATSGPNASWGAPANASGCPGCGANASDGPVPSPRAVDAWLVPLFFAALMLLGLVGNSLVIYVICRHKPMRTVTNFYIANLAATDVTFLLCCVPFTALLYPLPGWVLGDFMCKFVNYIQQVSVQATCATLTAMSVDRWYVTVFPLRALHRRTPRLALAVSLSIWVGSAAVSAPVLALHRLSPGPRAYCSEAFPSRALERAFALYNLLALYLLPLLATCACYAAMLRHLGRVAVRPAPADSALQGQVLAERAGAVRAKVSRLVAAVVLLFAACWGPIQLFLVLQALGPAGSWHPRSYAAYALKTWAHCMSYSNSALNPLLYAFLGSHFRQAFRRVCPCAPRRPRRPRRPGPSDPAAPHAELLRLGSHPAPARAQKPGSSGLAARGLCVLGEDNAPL
Sequence of Beta-2 adrenergic receptor (Homo sapiens) (P07550 whole entry, looked up): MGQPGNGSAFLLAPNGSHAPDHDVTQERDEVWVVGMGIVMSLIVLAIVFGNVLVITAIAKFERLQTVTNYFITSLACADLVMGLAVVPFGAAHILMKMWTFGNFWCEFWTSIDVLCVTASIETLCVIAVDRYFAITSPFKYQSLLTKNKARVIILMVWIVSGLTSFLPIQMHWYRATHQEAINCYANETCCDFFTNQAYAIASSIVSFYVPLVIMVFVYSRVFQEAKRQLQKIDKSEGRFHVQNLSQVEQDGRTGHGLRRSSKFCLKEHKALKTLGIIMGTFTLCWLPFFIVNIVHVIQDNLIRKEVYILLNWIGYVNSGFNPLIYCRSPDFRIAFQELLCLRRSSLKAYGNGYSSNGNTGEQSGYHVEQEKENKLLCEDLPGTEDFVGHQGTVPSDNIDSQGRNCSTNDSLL

On to `O=C1CCCN1`, for which the Potency result in experiment [1], in [2], in experiment [3], in [4], in [5] and in [6] was “inactive” in each case. Further, the Potency result in [7], in [8], in experiment [9], in experiment [10], in experiment [11] and in [13] was “inactive” each time. The Potency result in [14], in experiment [15], in experiment [16], in [17] and in experiment [18] was “inactive” each time. Also, the Potency in experiment [12] is 49.5 µM (active) and inactive.
As to `c1ccc2sc(SNC3CCCCC3)nc2c1`, the Potency entry in experiment [1], in experiment [3], in experiment [4], in experiment [5], in [6] and in [7] was “inactive” throughout. Further, the Potency entry in experiment [8], in experiment [9], in [10], in experiment [11], in [12] and in experiment [13] was “inactive” each time. The Potency entry in [14], in [15], in experiment [16], in experiment [17] and in experiment [18] was “inactive” throughout. The Potency in experiment [2] is 53.9 µM (active) and 61.1 µM (active).
Regarding `O=C(O)c1cc(Oc2ccc(C(F)(F)F)cc2Cl)ccc1[N+](=O)[O-]`, the Potency entry in experiment [1], in experiment [2], in [3], in experiment [4], in experiment [5] and in [6] was “inactive” each time. Further, the Potency result in [7], in [8], in experiment [9], in [10], in experiment [11] and in experiment [12] was “inactive” in each case. In addition, the Potency entry in experiment [14], in [15], in [16], in experiment [17] and in experiment [18] was “inactive” throughout.
In the case of `CCOP(=O)(OCC)SCCSCC`, the Potency entry in experiment [1], in experiment [3], in experiment [4], in experiment [5], in experiment [6] and in experiment [7] was “inactive” each time. The Potency result in experiment [8], in experiment [19], in experiment [9], in experiment [10], in experiment [11] and in [13] was “inactive” each time. In addition, the Potency entry in [14], in experiment [15] and in experiment [18] was “inactive” throughout. In addition, the Potency result in [2] is “inactive and 68.6 µM (active)”.
Regarding `C[N+](C)(C)Cc1ccccc1`, the Potency entry in [1], in [2], in [3], in experiment [4], in experiment [5] and in experiment [6] was “inactive” each time. The Potency entry in experiment [7], in [8], in [9], in experiment [10], in experiment [11] and in experiment [13] was “inactive” in each case. Besides, the Potency result in experiment [14], in experiment [15], in [16] and in experiment [18] was “inactive” each time. Moreover, the Potency in experiment [12] was 3.07 µM (active) and 5.49 µM (active).
For the compound `CCC[N+]1(C)CCCCC1`, the Potency result in experiment [1], in [2], in [3], in [4], in experiment [5] and in experiment [6] was “inactive” in each case. The Potency result in experiment [7], in [8], in experiment [9], in [10], in [11] and in [12] was “inactive” each time. The Potency entry in [13], in [14], in experiment [15], in experiment [16], in experiment [17] and in experiment [18] was “inactive” in each case.
On to `Nc1ncn[nH]1`, for which the Potency entry in [1], in experiment [2], in experiment [3], in experiment [4], in experiment [5] and in [6] was “inactive” each time. The Potency result in experiment [7], in experiment [8], in experiment [9], in experiment [10], in experiment [11] and in experiment [12] was “inactive” in each case. The Potency entry in [13], in experiment [14], in [15], in experiment [16], in [17] and in [18] was “inactive” throughout.
